The full data set covers some 8,800 targets. This sample favours those with a hit. About 0.5% of all pairs of compound and target were hits. A number with no mark means an inactive call.

UniProt Q15464, sequence (Q15464 whole entry, looked up): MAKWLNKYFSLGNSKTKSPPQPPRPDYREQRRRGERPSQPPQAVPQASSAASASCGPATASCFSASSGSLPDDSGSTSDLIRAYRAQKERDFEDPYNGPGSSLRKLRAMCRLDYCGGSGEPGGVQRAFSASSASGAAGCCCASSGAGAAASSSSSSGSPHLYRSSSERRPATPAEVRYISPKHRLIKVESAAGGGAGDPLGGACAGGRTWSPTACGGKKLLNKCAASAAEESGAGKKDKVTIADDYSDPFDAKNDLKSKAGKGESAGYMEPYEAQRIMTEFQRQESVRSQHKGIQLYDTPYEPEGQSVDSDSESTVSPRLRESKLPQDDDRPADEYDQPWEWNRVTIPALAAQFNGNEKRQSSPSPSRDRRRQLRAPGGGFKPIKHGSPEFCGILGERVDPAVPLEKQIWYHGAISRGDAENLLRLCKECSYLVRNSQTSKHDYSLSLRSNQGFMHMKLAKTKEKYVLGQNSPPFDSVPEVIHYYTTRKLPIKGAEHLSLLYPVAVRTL
UniProt B2RUZ4, sequence (B2RUZ4 whole entry, looked up): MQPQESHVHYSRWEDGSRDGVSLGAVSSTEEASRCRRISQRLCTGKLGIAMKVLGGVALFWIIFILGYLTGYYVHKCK
UniProt Q15544, sequence (Q15544 whole entry, looked up): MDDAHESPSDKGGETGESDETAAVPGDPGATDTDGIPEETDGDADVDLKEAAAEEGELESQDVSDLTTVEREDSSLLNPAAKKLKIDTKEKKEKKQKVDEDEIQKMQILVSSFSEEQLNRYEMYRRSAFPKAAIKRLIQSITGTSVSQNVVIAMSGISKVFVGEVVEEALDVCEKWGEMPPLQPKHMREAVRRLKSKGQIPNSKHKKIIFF
UniProt Q9UHW9, sequence (Q9UHW9 whole entry, looked up): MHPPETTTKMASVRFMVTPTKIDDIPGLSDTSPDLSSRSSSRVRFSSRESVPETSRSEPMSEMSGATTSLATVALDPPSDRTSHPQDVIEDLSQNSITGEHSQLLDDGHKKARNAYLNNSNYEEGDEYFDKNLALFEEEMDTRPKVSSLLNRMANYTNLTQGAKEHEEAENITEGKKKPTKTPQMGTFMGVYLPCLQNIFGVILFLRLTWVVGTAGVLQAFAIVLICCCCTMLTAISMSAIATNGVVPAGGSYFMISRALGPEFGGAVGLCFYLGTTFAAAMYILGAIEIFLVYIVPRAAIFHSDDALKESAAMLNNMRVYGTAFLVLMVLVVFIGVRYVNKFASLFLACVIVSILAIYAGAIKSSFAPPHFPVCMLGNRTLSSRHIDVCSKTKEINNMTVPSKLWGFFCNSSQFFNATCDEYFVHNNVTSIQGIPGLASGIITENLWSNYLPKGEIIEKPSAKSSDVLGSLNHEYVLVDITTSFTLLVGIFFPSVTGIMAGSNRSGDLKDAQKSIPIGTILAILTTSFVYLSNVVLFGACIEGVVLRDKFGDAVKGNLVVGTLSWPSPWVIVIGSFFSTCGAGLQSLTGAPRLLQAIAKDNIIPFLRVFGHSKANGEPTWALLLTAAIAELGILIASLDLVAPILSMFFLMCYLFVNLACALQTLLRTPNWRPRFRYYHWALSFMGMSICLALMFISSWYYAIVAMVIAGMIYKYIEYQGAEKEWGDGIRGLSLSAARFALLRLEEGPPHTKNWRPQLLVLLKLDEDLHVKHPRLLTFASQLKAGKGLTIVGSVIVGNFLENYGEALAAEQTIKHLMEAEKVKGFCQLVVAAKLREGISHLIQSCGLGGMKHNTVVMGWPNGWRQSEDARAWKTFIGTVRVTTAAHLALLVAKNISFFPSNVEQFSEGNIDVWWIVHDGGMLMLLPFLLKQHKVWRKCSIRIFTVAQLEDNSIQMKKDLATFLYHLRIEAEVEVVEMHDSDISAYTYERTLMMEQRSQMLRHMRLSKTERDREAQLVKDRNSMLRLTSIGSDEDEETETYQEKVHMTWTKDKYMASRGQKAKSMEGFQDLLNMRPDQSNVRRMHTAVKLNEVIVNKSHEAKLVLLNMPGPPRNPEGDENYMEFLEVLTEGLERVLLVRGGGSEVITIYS
UniProt Q13487, sequence (Q13487 whole entry, looked up): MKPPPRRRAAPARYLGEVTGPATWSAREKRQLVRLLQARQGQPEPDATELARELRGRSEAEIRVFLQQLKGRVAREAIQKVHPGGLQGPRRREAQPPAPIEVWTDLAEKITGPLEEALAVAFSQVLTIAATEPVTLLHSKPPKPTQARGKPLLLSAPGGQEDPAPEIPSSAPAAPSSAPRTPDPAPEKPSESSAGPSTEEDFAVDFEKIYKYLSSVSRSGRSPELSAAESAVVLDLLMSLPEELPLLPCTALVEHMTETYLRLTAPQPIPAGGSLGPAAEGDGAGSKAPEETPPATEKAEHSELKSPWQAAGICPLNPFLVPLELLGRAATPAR
UniProt P51532, sequence (P51532 whole entry, looked up): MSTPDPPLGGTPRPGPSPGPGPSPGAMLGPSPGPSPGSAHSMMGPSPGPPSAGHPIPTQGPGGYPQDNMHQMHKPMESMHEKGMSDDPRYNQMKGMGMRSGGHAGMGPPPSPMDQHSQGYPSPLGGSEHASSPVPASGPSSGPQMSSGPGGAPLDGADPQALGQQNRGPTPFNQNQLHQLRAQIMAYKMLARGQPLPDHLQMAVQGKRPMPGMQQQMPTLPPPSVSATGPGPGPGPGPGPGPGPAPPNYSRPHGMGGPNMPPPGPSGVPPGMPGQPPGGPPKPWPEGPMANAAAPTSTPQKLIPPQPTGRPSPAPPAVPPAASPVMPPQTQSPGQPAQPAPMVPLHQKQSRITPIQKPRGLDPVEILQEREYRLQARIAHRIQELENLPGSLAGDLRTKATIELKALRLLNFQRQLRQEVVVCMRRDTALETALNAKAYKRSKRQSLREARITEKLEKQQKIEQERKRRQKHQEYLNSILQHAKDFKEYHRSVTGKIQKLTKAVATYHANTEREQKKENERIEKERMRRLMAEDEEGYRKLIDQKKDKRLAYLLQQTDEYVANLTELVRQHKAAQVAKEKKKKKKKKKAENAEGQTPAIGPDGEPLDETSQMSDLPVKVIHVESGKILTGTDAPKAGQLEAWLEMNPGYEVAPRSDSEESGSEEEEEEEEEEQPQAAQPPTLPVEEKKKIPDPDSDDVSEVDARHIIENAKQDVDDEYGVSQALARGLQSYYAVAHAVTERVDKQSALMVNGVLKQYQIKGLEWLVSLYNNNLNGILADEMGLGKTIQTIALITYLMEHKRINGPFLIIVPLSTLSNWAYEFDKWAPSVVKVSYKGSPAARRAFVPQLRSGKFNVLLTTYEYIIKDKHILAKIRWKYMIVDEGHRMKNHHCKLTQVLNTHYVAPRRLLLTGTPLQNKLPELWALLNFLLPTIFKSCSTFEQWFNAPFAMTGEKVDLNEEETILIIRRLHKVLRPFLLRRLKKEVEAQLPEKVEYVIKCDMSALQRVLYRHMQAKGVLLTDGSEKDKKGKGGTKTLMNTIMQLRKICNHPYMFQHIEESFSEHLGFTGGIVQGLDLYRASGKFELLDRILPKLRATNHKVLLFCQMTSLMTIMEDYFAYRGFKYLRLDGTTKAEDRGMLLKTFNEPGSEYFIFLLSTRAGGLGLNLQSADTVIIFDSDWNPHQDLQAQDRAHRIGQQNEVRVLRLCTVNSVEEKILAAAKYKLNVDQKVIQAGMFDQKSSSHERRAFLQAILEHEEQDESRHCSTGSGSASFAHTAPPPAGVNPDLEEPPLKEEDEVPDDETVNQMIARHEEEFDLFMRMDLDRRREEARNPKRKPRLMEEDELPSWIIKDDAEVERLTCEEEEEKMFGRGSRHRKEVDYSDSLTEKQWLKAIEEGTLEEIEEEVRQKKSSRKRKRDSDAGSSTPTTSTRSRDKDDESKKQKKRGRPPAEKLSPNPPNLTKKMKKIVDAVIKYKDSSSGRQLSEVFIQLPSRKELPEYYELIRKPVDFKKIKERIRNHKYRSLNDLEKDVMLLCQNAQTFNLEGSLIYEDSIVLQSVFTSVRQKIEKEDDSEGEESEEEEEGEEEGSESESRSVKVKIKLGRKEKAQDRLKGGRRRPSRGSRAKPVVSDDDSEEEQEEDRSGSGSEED
UniProt O60906, sequence (O60906 whole entry, looked up): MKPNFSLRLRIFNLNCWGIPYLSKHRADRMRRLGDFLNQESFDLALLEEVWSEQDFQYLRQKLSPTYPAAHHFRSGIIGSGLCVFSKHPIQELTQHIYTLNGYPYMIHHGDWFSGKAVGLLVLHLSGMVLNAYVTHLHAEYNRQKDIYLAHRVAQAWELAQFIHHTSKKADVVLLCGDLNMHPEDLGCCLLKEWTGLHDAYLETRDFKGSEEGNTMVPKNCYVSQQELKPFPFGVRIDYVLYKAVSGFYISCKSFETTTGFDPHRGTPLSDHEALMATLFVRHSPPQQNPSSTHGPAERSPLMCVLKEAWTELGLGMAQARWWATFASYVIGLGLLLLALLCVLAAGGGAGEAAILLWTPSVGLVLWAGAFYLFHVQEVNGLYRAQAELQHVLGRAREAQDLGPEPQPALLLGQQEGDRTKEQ
UniProt O94768, sequence (O94768 whole entry, looked up): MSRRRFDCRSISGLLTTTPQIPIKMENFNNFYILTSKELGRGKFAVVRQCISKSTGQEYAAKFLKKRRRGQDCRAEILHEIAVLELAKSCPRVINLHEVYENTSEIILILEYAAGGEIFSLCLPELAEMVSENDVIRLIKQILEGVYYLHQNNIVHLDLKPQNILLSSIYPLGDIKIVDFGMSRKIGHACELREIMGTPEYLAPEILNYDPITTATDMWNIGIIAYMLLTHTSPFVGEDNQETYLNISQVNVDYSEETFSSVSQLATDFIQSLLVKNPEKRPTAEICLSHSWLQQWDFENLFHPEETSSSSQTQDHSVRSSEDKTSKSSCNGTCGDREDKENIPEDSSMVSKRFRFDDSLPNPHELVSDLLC
UniProt O00161, sequence (O00161 whole entry, looked up): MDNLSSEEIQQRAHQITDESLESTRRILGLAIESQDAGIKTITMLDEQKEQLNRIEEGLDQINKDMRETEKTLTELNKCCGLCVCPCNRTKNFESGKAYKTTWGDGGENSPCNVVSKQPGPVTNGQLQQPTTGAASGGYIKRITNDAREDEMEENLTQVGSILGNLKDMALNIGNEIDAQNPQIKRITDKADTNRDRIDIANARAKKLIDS

Compound in this assay: CN1CCc2c(c3ccccc3n2Cc2ccc(C(=O)NO)cc2)C1 [Tubastatin A]
Kind of assay: log2 fold change, soluble protein after heating vs DMSO (PISA); higher = thermal stabilisation; K562 lysate, 10 uM; active = over 0.2 and 3.5 SD of the protein, either way, in both replicates (recomputed). The method in brief:
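Values give the log-two fold change in thermal stability against solvent controls, from duplicates. Crude K562 extract at 1 mg/mL protein, made by dounce homogenisation in PBS pH 7.4 with 1 mM MgCl2, was treated with 10 μM compound for 30 min. After 3 min heating across 48°C-58°C, aliquots were pooled, adjusted to 0.5% NP-40 at 4°C and centrifuged at 21,000xg for 90 min. The supernatant was measured by TMTpro 16plex LC-MS/MS with channel sums equalised.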
With SKP2 (UniProt Q13309), the log2 fold change is -0.077.

Regarding SRC isoform 2 (UniProt P12931), the log2 fold change was 0.133.

On to SLC12A6 isoform 2 (UniProt Q9UHW9), for which the log2 fold change is -0.013.

SNAP23 isoform 2 (UniProt O00161): the log2 fold change is -0.202.

Turning to SPAG1 (UniProt Q07617), the log2 fold change is 0.071.

Turning to SMARCA4 isoform 4 (UniProt P51532), the log2 fold change is 0.106.

Regarding SZT2 (UniProt Q5T011), the log2 fold change was 0.012.

As to STAR (UniProt P49675), the log2 fold change was 0.448 (active).

STK38L (UniProt Q9Y2H1): the log2 fold change was -0.063.

Regarding SHB (UniProt Q15464), the log2 fold change was -0.108.

With SNAPC2 (UniProt Q13487), the log2 fold change is -0.117.

As to TAF11 (UniProt Q15544), the log2 fold change is 0.014.

SMIM1 (UniProt B2RUZ4): the log2 fold change is 0.123.

As for SNRPD2 (UniProt K7EJB5), the log2 fold change was -0.001.

As to SLU7 (UniProt O95391), the log2 fold change was -0.042.

Take SLC25A36 (UniProt Q96CQ1): the log2 fold change was -0.047.

For SMPD2 (UniProt O60906), the log2 fold change is 0.088.

Turning to SLC40A1 (UniProt Q9NP59), the log2 fold change was 0.145.

In the case of SLC41A1 (UniProt Q8IVJ1), the log2 fold change is 0.055.

As to STK17B (UniProt O94768), the log2 fold change is -0.466.

In the case of SLC39A13 (UniProt Q96H72), the log2 fold change was -0.125.

As to SIX5 (UniProt Q8N196), the log2 fold change is 0.117.

For SLC35A3 isoform 2 (UniProt Q9Y2D2), the log2 fold change is -0.079.

(Values after the supplement of paper PMC10849652.)
